Bioassay records as filed in PubChem BioAssay.
uPA generation = blocks generation of uPA at the cell surface; cell surface uPA generation assay, qHTS; Potency, µM (series often up to 38.3 µM), without a hit: top-dose activity change, negative = inhibition, usual class: inhibitors; 330,000 compounds, 0.31% hits; active means well fitted inhibition curve with a large enough effect; inconclusive means small, poorly fitted or top-dose-only effect; inactive means no such curve, though single readings can be large or run the other way; tested in mouse RAW 264.7 cells; further: potency means the concentration at half of the fitted maximal effect; on the % scale 0 is the no-effect control and ±100 the full control effect; nearly all actives have a fitted effect of over 55% in size
Gal4-VP16 FLuc = inhibits Gal4-VP16 luciferase reporter, ROR gamma counter-screen; Drosophila S2 Gal4-VP16 UAS-luciferase, luminescence, 20 h; Potency, µM (doses to about 53.6 µM), inactives show top-dose activity, negative = inhibition, hits mostly inhibitors; 310,000 compounds, 3.5% hits; AID 2546;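 further: Gal4-VP16 expression switched on by copper sulfate through the metallothionein promoter; potency means the concentration at half of the fitted maximal effect; on the % scale 0 is the no-effect control and ±100 the full control effect; nearly all actives have a fitted effect of over 50% in size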
RORg inh = blocks mouse ROR gamma transcriptional activity; P51450; Drosophila S2 Gal4-RORgamma UAS-luciferase reporter, 20 h; Potency, µM (doses to about 53.6 µM), without a hit: top-dose activity change, negative = inhibition, actives largely listed as inhibitors; 310,000 compounds, 5.4% hits; AID 2551; further: potency means the concentration at half of the fitted maximal effect; on the % scale 0 is the no-effect control and ±100 the full control effect; nearly all actives have a fitted effect of over 60% in size
Target sequence (P51450 whole entry, looked up, the tested form may be a part): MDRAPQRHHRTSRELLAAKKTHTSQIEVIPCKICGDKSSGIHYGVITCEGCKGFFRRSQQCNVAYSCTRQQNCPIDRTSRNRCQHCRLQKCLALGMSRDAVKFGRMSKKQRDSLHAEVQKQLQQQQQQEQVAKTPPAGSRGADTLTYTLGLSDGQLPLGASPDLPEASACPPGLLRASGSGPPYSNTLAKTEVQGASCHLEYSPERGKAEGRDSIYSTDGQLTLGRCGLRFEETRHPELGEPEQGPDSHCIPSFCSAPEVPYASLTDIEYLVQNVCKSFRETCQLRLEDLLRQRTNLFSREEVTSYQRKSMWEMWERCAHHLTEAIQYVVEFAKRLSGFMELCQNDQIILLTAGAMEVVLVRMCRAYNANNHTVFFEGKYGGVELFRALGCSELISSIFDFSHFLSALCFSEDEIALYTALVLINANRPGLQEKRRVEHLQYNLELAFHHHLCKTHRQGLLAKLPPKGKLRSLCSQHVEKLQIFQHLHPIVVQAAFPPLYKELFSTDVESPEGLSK
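ROR gamma transcriptional activity was tracked as Gal4-UAS luciferase output in stably transfected Drosophila Schneider cells, with compound added 1 hr before 700 uM copper sulfate induction and a 20 hr ambient-temperature incubation.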
TRPV1 potentiator = human TRPV1 potentiation; Q8NER1; TRPV1-expressing cells, Fluo-8 calcium influx, capsaicin EC20 potentiation; potentiation, % at 8.33 µM; 320,000 compounds, 0.02% hits; AID 540277; in the data active means potentiation above about 80%; inconclusive means between about 30% and that limit; further: 0% is about no effect
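TRPV1-expressing cells were cultured overnight at 35.5C and loaded with Fluo-8 calcium dye for 40 to 90 min at room temperature. After a 10 s baseline, compound was added and calcium influx was read kinetically for 3 min (ex 480/em 520 nm).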
TRPV1 agonist = agonists of human vanilloid receptor 1 (TRPV1). Q8NER1. TRPV1-expressing cells, Fluo-8 calcium influx, agonist mode. activation, % at 8.33 µM. 320,000 compounds, 0.19% hits; in the data active means activation above about 80%; inconclusive means between about 30% and that limit; further: 0% is about no effect
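TRPV1-expressing cells were cultured overnight at 35.5C and loaded with Fluo-8 calcium dye for 40 to 90 min at room temperature. After a 10 s baseline, compound was added and calcium influx was read kinetically for 3 min (ex 480/em 520 nm).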
The depositor's hits bear a star. Sampled rows, rich in hits. Any-hit rate of the full collection: about 5.8%. Unless noted, the call rests on the fitted dose curve; in most records, active means well fitted curve in the direction sought with a large enough effect; inconclusive means small, poorly fitted or top-dose-only effect, or another doubt; inactive means no such curve, though single readings can be large; an effect the other way counts as inactive or inconclusive.

For NC(=O)CC(NC(=O)c1cccc(Br)c1)c1ccc(N2CCC(Br)CC2)c([N+](=O)[O-])c1 (stereo unspecified) the results were uPA generation -3.7%, Gal4-VP16 FLuc inconclusive, RORg inh 35.3%, TRPV1 potentiator 5.4 and TRPV1 agonist 1.2.
Screening O=C(Nc1nc2ccccc2[nH]1)C1CCCC1 returned uPA generation -11.4%, Gal4-VP16 FLuc inconclusive, RORg inh 7.08µM*, TRPV1 potentiator -7.2 and TRPV1 agonist 2.4.
For C[C@@H]1C(=O)N(S(=O)(=O)c2ccccc2[N+](=O)[O-])[C@H]1c1ccc(-c2ccccc2)cc1 the results were Gal4-VP16 FLuc -27.1% and RORg inh 3.5%.
`COC(=O)c1ccc(C23CC4(C2)[C@H](CN(C)[C@@H]4c2ccccc2)C3c2ccc(Cl)nc2)cc1` (stereo partly specified) gave uPA generation -29.0%, Gal4-VP16 FLuc -4.0%, RORg inh 0.6%, TRPV1 potentiator inconclusive and TRPV1 agonist -0.5.
`S=c1[nH]cc(-c2ccccc2)n1-c1ccccc1` gave uPA generation 3.1%, Gal4-VP16 FLuc 3.98µM*, RORg inh 3.55µM*, TRPV1 potentiator 20.2 and TRPV1 agonist 0.7.
Screening COc1cc(/C=N/Nc2cccc3cccnc23)cc(OC)c1O returned uPA generation inconclusive, Gal4-VP16 FLuc inconclusive, RORg inh 10µM*, TRPV1 potentiator -1.7 and TRPV1 agonist 1.4.
`CCc1ccc(/C=C2/SC(=S)N(CCC(=O)Nc3ccc(C(=O)O)cc3)C2=O)cc1` gave Gal4-VP16 FLuc -6.9%, RORg inh 3.55µM*, TRPV1 potentiator 3.0 and TRPV1 agonist inconclusive.
Screening COc1cc(OC)cc(C(=O)NC(=S)NCc2ccco2)c1 returned Gal4-VP16 FLuc 11.2µM*, RORg inh 5.01µM*, TRPV1 potentiator -20.5 and TRPV1 agonist 5.3.
`Cc1nc2ccccc2n1CC(=O)NC1CCCCCC1` gave uPA generation -6.2%, Gal4-VP16 FLuc 20µM*, RORg inh 35.4%, TRPV1 potentiator 0.3 and TRPV1 agonist 2.5.
Screening CC(=C\c1ccccc1)/C=C1/SC(=S)N(CCC(=O)Nc2ccccn2)C1=O returned Gal4-VP16 FLuc 3.1%, RORg inh -14.2%, TRPV1 potentiator 5.2 and TRPV1 agonist -0.5.
`CC(C)C12NC(=O)NC(=O)N1CCS2` (stereo unspecified) gave uPA generation -7.0%.
For CCC(=O)Nc1nn(CC(C)C)c2nc3ccc(C)cc3cc12 the results were uPA generation -18.6%, Gal4-VP16 FLuc -1.1%, RORg inh -3.7%, TRPV1 potentiator -13.5 and TRPV1 agonist inconclusive.
`S=c1[nH]nc([C@@H]2C[C@H]2c2ccccc2)n1-c1ccccc1` gave uPA generation 0.0%, Gal4-VP16 FLuc 3.98µM*, RORg inh 2.82µM*, TRPV1 potentiator -0.8 and TRPV1 agonist 8.4.
For COC(=O)c1sccc1NC(=O)c1c(F)c(F)c(F)c(F)c1F the results were uPA generation -1.9%.
For Cc1cccc(NC(=O)/C=C/c2cccs2)n1 the results were uPA generation -8.3%, Gal4-VP16 FLuc 22.4µM* and RORg inh inconclusive.
`S=C(Nc1ccccc1)Nc1ccccc1-n1cccc1` gave uPA generation 6.4%, Gal4-VP16 FLuc 15.8µM*, RORg inh 4.47µM*, TRPV1 potentiator 1.9 and TRPV1 agonist -2.1.
For CCN(CC)c1ccc(/C=C2\SC(=O)N(C(C)C)C2=O)o1 the results were uPA generation -7.7%, Gal4-VP16 FLuc 4.47µM*, RORg inh 3.55µM*, TRPV1 potentiator -6.6 and TRPV1 agonist 21.1.
Screening Oc1ccc(/C=N/Nc2ccc(C(F)(F)F)cn2)c(O)c1 returned Gal4-VP16 FLuc -27.2%, RORg inh inconclusive, TRPV1 potentiator -4.3 and TRPV1 agonist 3.2.
Screening C=CCNC(=S)N1CCN(c2ncc(C(F)(F)F)cc2Cl)CC1 returned uPA generation -6.6%, Gal4-VP16 FLuc 9.4%, RORg inh -37.8%, TRPV1 potentiator -11.8 and TRPV1 agonist inconclusive.
For CCc1cc2cc(C)c(C)cc2nc1SCC(=O)NNC(=O)c1ccco1 the results were uPA generation -4.1%, Gal4-VP16 FLuc -27.7%, RORg inh inconclusive, TRPV1 potentiator -8.3 and TRPV1 agonist 26.1.
`COc1ccccc1N1CCN(Cc2nc(N)nc(Nc3ccc(C)c(Cl)c3)n2)CC1` gave uPA generation -9.4%, Gal4-VP16 FLuc 1.0%, RORg inh 11.2µM*, TRPV1 potentiator -23.5 and TRPV1 agonist 12.4.
